Laboratory results from PubChem BioAssay AID1117319 (Southern Research Institute, 2015).
“And” between values parts separate entries of the source, which are not always exact repeats. Equal entries are not always repeated. The whole screen tested about 260,000 compounds, of which about 1,500 (0.58%) were called active. Roughly 5% stayed inconclusive and do not appear here. Not all results are given here. Results with a measured potency or affinity are listed apart. A number with no mark means an inactive call.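 Rule for the calls: active = inhibition above a set limit at one or more doses, reproduced on every date tested; inconclusive = results disagree between test dates, or hit never tested in dose response; inactive = the rest.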

Target: Virion infectivity factor (Human immunodeficiency virus type 1 group M subtype B (isolate BH10)) + Virion infectivity factor (Human immunodeficiency virus type 1 group M subtype B (isolate BRU/LAI)) + Virion infectivity factor (Human immunodeficiency virus type 1 group M subtype B (isolate PCV12)) + Virion infectivity factor (Human immunodeficiency virus type 1 group M subtype B (isolate HXB2)) + DNA dC->dU-editing enzyme APOBEC-3G (Homo sapiens) (UniProt P69720+P69721+P69722+P69723+Q9HC16)
Experiment: inhibitors of Vif binding to APOBEC3G peptide, primary screen, biochemical, TR-FRET, GST-Vif 1-94, biotin-A3G peptide, dose response retest (AID 1117319);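 note: Vif residues 1-94 fused to GST binding biotinylated APOBEC3G peptide 110-148; 0% = full assay without inhibitor and 100% = GST in place of GST-Vif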
Settings: hits give high values

SMILES | inhibition
CC(=O)c1ccc(OCc2cc(C(=O)N3CCC[C@H]3CO)no2)cc1 | 1.22%
CCn1c(COc2ccc3c(c2)OCO3)nnc1SCC(=O)c1ccccc1 | 9%
CCn1c(COc2ccc3c(c2)OCO3)nnc1SCC(=O)O | -4.1%
O=C(/C=C/c1ccccc1Cl)Nc1ccccc1 | -7.35%
COCCOc1ccc(C(F)(F)F)cc1N | 16.5%
Nc1cc(OCC(F)(F)F)cc(OCC(F)(F)F)c1 | 2.81%
C=CCSc1nc2c(c(=O)[nH]c(=O)n2C)n1Cc1ccc(C)cc1 | 1.91%
CN1c2ccsc2/C(=N/Nc2ccc(F)cc2)CS1(=O)=O | 12.5%
Cc1cc(NC(=O)CSc2nc3ccccc3c(=O)n2C2CCCC2)no1 | 3.03%
CN(C)c1ccc(NC(=O)CSc2nc3ccccc3c(=O)n2CC2CCCO2)cc1 (stereo not given) | 1.51%
CCOC(=O)N1CCN(C(=O)CN(CC)S(=O)(=O)c2cc(C)ccc2OC)CC1 | -2.01%
O=[N+]([O-])c1ccccc1Nc1ccccc1[N+](=O)[O-] | -5.54%
CC(=O)Nc1ccc2c3c(ccc([N+](=O)[O-])c13)CC2 | 1.46%
COc1ccc(CCC(=O)N2CCCSC2=Nc2ccc(C(C)=O)cc2)cc1 | 11.6%
O=C1Cc2cc(O)ccc2O1 | -1.58%
O=C(O)c1cccc2c1-c1ccc(Cl)cc1C2 | -7.17%
Cc1cc2c(OCC(O)CN3CCCC3)cccc2[nH]1 (stereo not given) | 2.52%
O=C(CCCc1cccs1)Nc1nc2c(s1)CCCC2 | 12.6%
CCOC(=O)c1ccc(NS(=O)(=O)c2ccc3c(c2)oc(=O)n3C)cc1 | 69.3%
CCOC(=O)c1ccc(NS(=O)(=O)c2ccc3[nH]c(=O)[nH]c3c2)cc1 | 5%

SMILES | inhibition
Cc1[nH]ccc(=O)c1OCc1ccccc1 | 6.47%
O=C(O)c1cc(OCc2ccccc2)cc(OCc2ccccc2)c1 | 1.18%
CCOc1cc(/C=C2/SC(=S)N(Cc3ccccc3)C2=O)ccc1O | 6.48%
Cc1ccc(NC(=O)CSc2nnc(CNC(=O)c3ccco3)n2C)cc1C | -4.15%
O=C(COC(=O)C1CC2CCCC(C1)C2=O)NNC(=O)c1ccccc1Br (stereo not given) | -2.58%
COC(=O)[C@]1(C)N[C@H](CN(C)S(=O)(=O)c2ccc(C(C)(C)C)cc2)[C@@H]2C(=O)N(C)C(=O)[C@@H]21 | 3.98%
Cc1ccc(/C=C2\SC(=S)N(C3CCS(=O)(=O)C3)C2=O)cc1 (stereo not given) | 6.18%
Cc1cc(C)n(/N=C/c2ccco2)c(=O)c1C#N | 11.3%
O=C1/C(=C/c2ccccc2)SC(=S)N1C1CCS(=O)(=O)C1 (stereo not given) | -6.69%
O=C1/C(=C/c2cccs2)SC(=S)N1C1CCS(=O)(=O)C1 (stereo not given) | 0.42%
Cc1ccc(C(=O)N/C(=C/c2ccco2)C(=O)NC2CCS(=O)(=O)C2)cc1 (stereo not given) | -1.97%
Cc1ccc(/C=C2\SC(=S)N(C3CCS(=O)(=O)C3)C2=O)o1 (stereo not given) | -0.73%
CC1c2ccccc2N(NC(=O)Cc2ccccc2)C1C (stereo not given) | 1.5%
CC(=O)c1ccc(N2CCN(C(=O)c3ccc(OCc4c(C)noc4C)cc3)CC2)cc1 | -23.2%
CCn1c(SCC(=O)NNC(=O)Cc2ccccc2)nnc1-c1ccccc1 | 6.74%
CNc1ccc(OC)cc1-n1cnc(-c2ccc([N+](=O)[O-])cc2)c1 | -2.92%
O=C(NCc1ccccn1)/C(=N/O)c1ccccc1 | 1.42%
O=C(NCc1ccccn1)C(=O)NCc1ccccn1 | 5.11%
Cn1nc(C(C)(C)C)cc1C(=O)NCc1ccc2c(c1)OCO2 | 5.42%
O=C(O)c1cccc(-n2cccc2/C=C2/NC(=O)N(c3ccc(Cl)cc3)C2=O)c1 | -7.27%

SMILES | inhibition
O=C(O)c1ccc(COc2ccccc2/C=C2/NC(=O)N(c3cccc(Cl)c3)C2=O)cc1 | 32.2%
O=C1N/C(=C/c2cccn2-c2ccccc2)C(=O)N1Cc1ccccc1F | 0%
N#C/C(=C/c1cccn1-c1cccc(C(=O)O)c1)c1ccc(F)cc1 | 0.42%
O=C(O)c1cc(-c2ccc(/C=C3\NC(=O)N(c4ccccc4)C3=O)o2)ccc1Cl | 25.2%
O=C(O)c1ccc(COc2ccc3ccccc3c2/C=C2/NC(=O)N(c3ccccc3)C2=O)cc1 | 24.9%
N#CC(C#N)=Cc1cccn1-c1ccc(S(N)(=O)=O)cc1 | -2.79%
Cc1c(C(=O)O)cccc1-c1ccc(/C=C2/NC(=O)N(c3ccccc3)C2=O)o1 | 18.3%
Cn1c(C(=O)NCc2cccs2)cc2oc3ccccc3c21 | 2.73%
O=C(NC1(C(F)(F)F)NC(=O)N(CC2CCCCC2)C1=O)c1ccco1 (stereo not given) | 9.27%
CCN(C(=O)c1cn(C)c(=O)c2ccccc12)c1ccccc1F | -11.6%
Cn1cc(CCNCc2cn[nH]c2-c2ccc(-c3ccccc3)cc2)cn1 | -3.24%
CC(C)Cc1cc(C(=O)O)c2ccccc2n1 | 5.6%
CCn1c(Cc2ccccc2)nnc1SCC(=O)Nc1ccc(C)cc1 | -8.39%
CCc1ccccc1NC(=O)Cc1cn(C)c2ccccc12 | -13.9%
CC(C)c1ccc(NC(=O)Cc2cn(C)c3ccccc23)cc1 | 4.75%
Cc1ccc(-c2nnn(CC(=O)N(c3ccccc3)C(C(=O)NC3CCCC3)c3ccco3)n2)o1 (stereo not given) | -1.78% and -5.18%
Cc1ccc(N(C(=O)Cn2nnc(-c3ccc(C)o3)n2)C(C(=O)NC2CCCC2)c2ccco2)cc1 (stereo not given) | 1.99% and -5.57%
COCCN(Cc1ccc(C)c(Br)c1)C(=O)Cn1cnc(S(=O)(=O)N2CCCC2)c1 | 27.4%
CC(C)CCNC(=O)c1cccnc1Sc1ccccc1 | -0.39%
CN(C)C(CNC(=O)c1ccccc1C(F)(F)F)c1ccco1 (stereo not given) | 19%
